Most compounds without a hit are left out; they make up all but 12% or so of the library.
HP1b chromo inh – HTS for Inhibitors of HP1-beta Chromodomain Interactions with Methylated Histone Tails. Chromobox protein homolog 1 (Homo sapiens), P83916. AlphaScreen HP1-beta / biotin-H3K9me3 peptide binding. Potency, µM (doses to about 114 µM), most hits filed as inhibitors. 390,000 compounds, 0.56% hits; also: nearly all actives have a fitted effect of over 70% in size
Target sequence (P83916 whole entry, looked up): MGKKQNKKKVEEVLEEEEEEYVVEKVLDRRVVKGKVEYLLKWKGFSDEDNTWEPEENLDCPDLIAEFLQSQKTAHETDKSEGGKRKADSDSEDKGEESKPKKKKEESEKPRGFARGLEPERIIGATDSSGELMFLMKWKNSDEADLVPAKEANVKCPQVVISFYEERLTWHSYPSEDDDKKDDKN
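HP1-beta protein (50 nM final) preincubated 30 min at room temperature with biotinylated H3(1-18)K9me3 peptide (50 nM) in PBS pH 7.4, 0.01% Tween-20, then compound added for 30 min. AlphaScreen streptavidin donor/nickel chelate acceptor beads (10 ug/mL final), 30 min dark, luminescence read.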
Sfp PPTase inh – qHTS Assay for Inhibitors of Bacillus subtilis Sfp phosphopantetheinyl transferase (PPTase) | Biochemical Sfp PPTase activity, qHTS | AID 1490, 2009 | Potency, µM, hits mostly inhibitors | 310,000 compounds, 3.5% hits;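 also: the enzyme is Sfp with the accession as filed and its product quenches rhodamine fluorescence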
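After 15 min at room temperature with compound, 15 nM Sfp received 5 uM rhodamine-CoA plus 12.5 uM BHQ-2-ybbR (50 mM Hepes pH 7.6, 10 mM MgCl2). Rate came from the fluorescence difference over 30 min, ex 525/em 598 nm.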
BAZ2B inh – qHTS Assay for Inhibitors of BAZ2B. Bromodomain adjacent to zinc finger domain protein 2B (Homo sapiens), Q9UIF8. AlphaScreen BAZ2B-H3K14Ac peptide displacement. Potency, µM (series often up to 114 µM), actives largely listed as inhibitors. 360,000 compounds, 4.4% hits. AID 504333, 2011; also: nearly all actives have a fitted effect of over 60% in size
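Complex of BAZ2B and biotin-H3K14Ac (50 nM apiece) forms over 30 min at RT, then faces library compounds up to 110 uM for another 30 min; AlphaScreen beads added, 20 min dark incubation, luminescence read.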
G9a inh – qHTS Assay for Inhibitors of Histone Lysine Methyltransferase G9a; G9a H3K9 monomethylation, AlphaScreen, 2 h; 350,000 compounds, 8.8% hits; Potency, µM (titrated, usually from 102 µM), usual class: inhibitors; also: nearly all actives have a fitted effect of over 75% in size
Target sequence (Q96KQ7 913-1193 limits assumed): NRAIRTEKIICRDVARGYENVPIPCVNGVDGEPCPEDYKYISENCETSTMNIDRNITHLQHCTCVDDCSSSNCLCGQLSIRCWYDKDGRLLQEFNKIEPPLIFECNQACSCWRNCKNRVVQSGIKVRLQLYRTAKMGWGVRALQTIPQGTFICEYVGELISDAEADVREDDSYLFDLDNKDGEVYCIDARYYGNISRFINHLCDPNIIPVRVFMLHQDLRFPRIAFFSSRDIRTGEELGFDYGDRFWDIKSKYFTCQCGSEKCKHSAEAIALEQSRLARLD
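Chemiluminescent proximity detection of H3K9 monomethylation, read after 10 min bead incubation in the dark. Reaction: 20 nM G9a, 500 nM biotin-H3K9 peptide, 20 uM SAM cofactor, 2 h, room temperature, following 15 min enzyme-compound preincubation.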
L3MBTL1 inh – qHTS Assay for the Inhibitors of L3MBTL1 | Potency, µM (titrated, usually from 57.1 µM), hits mostly inhibitors | Lethal(3)malignant brain tumor-like protein 1 (Homo sapiens), Q9Y468 | AlphaScreen L3MBTL1–H3K9me1 peptide binding | 230,000 compounds, 0.66% hits; also: nearly all actives have a fitted effect of over 60% in size
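Displacement of a biotinylated histone H3(1-15) peptide monomethylated at Lys9 (75 nM) from L3MBTL1 (50 nM) was measured by AlphaScreen after a 30 min room-temperature compound incubation; cefsulodin titration served as intraplate control.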
JMJD2A Tudor inh – qHTS Assay for Inhibitors of JMJD2A-Tudor Domain. AID 504339, 2011. Potency, µM (titrated, usually from 114 µM), most hits filed as inhibitors. 390,000 compounds, 4.4% hits. AlphaScreen JMJD2A-Tudor / H3K4me3 peptide binding. Lysine-specific demethylase 4A (Homo sapiens), O75164; also: nearly all actives have a fitted effect of over 50% in size
Numbers stand for hits; - = inactive; ? = inconclusive; . = no result shown; [ ] = remark or other dose. Calls follow the shape of the dose curve; as a rule, active = well fitted curve in the direction sought with a large enough effect; inconclusive = small, poorly fitted or top-dose-only effect, or another doubt; inactive = no such curve, though single readings can be large; an effect the other way counts as inactive or inconclusive.

SMILES	HP1b chromo inh	Sfp PPTase inh	BAZ2B inh	G9a inh	L3MBTL1 inh	JMJD2A Tudor inh
O=C(CSc1nnc(Cc2ccccc2)n1Cc1ccco1)NC12CC3CC(CC(C3)C1)C2	-	-	?	-[12.7 µM]	-	?
CCCc1cc(-c2n[nH]c(=S)n2C(C)c2ccccc2)cs1 (stereo not drawn)	-	-	-	?	.	-
CC(=O)c1c(C)nc(-c2ccc(OCC(=O)Nc3ccc(F)cc3)cc2)n1O	-	-	-	18µM	.	-
c1ccc2sc(SCSc3nc4ccccc4s3)nc2c1	-	-	-	.	-	-
CCOC(=O)CSC1=C(C#N)C(c2ccccc2C)C2=C(CCCC2=O)N1 (stereo not drawn)	-	14.1µM	-	?	.	-
Cc1cccc2c1c1ccc3c(c1n2C)C(=O)C=CC3=O	6.3µM	3.5µM	5µM	2µM	-	25µM
CCn1c(C)cc(O)c(C(=O)Nc2cccc(Cl)c2)c1=O	-	-	-	-	.	-
Cc1ccc(C2C(C#N)=C3N=C(N)c4ccccc4N3C3=C2C(=O)CCC3)cc1 (stereo not drawn)	-	-	50.1µM	?	.	?
COc1ccc(N2CCN(C(=O)CSc3nc4c(c(=O)n(C)c(=O)n4C)n3C(C)C)CC2)cc1	-	-	-	50µM	-	-
CCOC(=O)C(=NC(C)C)NNc1cc(Cl)ccc1Cl	-	-	?	8.9µM	-	?
CCCCn1c(N)c(N(CCC(C)C)C(=O)c2cc(Cl)nc3ccccc23)c(=O)[nH]c1=O	-	.	-	-	-	-
CC#CCN1c2ccccc2[C@]23C[C@@H](C(=O)OC)N(C(=O)c4cccs4)C2=NC(C(=O)OC)=C(C(=O)OC)[C@H]13	.	-	.	.	.	.
CCOc1ccccc1NC(=O)Cn1c(=O)n(Cc2cccs2)c(=O)c2cccnc21	-	.	-	-	.	-
CC(=O)c1cc(-c2ccccc2)n(CCC(=O)Nc2nc3c(C)cccc3s2)c1C	-	.	-	-	.	-
Cn1c(SCC(=O)c2ccccc2)nnc1-c1ccccn1	-	-	79.4µM	-	-	-
CC(Nc1ccc(S(=O)(=O)N2CCN(C)CC2)cc1[N+](=O)[O-])c1ccccc1 (stereo not drawn)	-	.	?	39.8µM	-	?
CC(C)Nc1nc(NC(C)C)nc(Nn2cnnc2)n1	-	-	-	-	-	-
CCOc1cccc(C(=O)N(Cc2ccc(N(C)C)cc2)CC2CCCO2)c1 (stereo not drawn)	-	.	50µM	14µM	.	?
COc1ccc(Cl)cc1-c1ccc(C(=O)O)o1	.	112µM	.	?	.	.
CCOC(=O)c1[nH]c(C)c(C)c1C	-	-	?	-[12.7 µM]	-	79µM
Cc1cccc(C)c1NC(=O)C(=O)NCC(c1ccc2c(c1)OCO2)N1CCOCC1 (stereo not drawn)	-	.	-	-	.	-
Cc1ccn2c(=O)cc(CSc3nnc(C)s3)nc2c1	-	.	-	-	.	-
CN(C)/C=C1\C(=O)Nc2ccccc21	-	-	-	?	.	-
O=C(c1cccs1)n1cc(C(=S)N2CCOCC2)c2ccccc21	-	-	?	28µM	.	?
C=CCn1c(-c2sccc2C)n[nH]c1=S	-	-	-	7.94µM	-	7.08µM
CN(C)CCCN(C(=O)c1ccc(S(=O)(=O)N2CCc3ccccc32)cc1)c1nc2c(Cl)cccc2s1	-	?	?	39.8µM	.	?
COCCCNC(=O)c1cc2c(-c3cccc(OC)c3)nn(C)c2s1	-	-	-	-	.	-

Screens as filed in PubChem BioAssay.
